Reference: PubChem BioAssay AID590 (National Center for Advancing Translational Sciences (NCATS), 2007)
About 6,500 (11%) of roughly 59,000 compounds were called active. Not shown: some 15% with an inconclusive outcome. Rule as the data show it: active = max dye-equivalent concentration above about 10 nM; inconclusive = mostly about 1.1 nM to 9.6 nM; inactive = weaker than that. What follows is part of a selection rich in actives, with near analogues and random picks from the rest.

Assay: qHTS Assay for Spectroscopic Profiling in A350 Spectral Region
Conditions: Compound autofluorescence, 340/450 nm, Alexa 350 dye-equivalents; active compounds read high
Text: NIH Molecular Libraries Screening Centers Network [MLSCN]
NIH Chemical Genomics Center [NCGC]
Occasionally, the artifactual effect may originate from the compounds own spectral or other biophysical properties which generally tend to track its assay concentration. Pre-screening/profiling the library with respect to the compounds spectral properties should help one exclude false positives early on. While the most informative fluorescent profiling data set is obtained by performing a full excitation and emission scan of each well by using a monochromator-based plate reader, such an approach is practical only on a very limited scale as scanning each well requires long time. An alternative approach, applied here, is to perform plate reader scans using selected excitation and emission wavelength pairs to generate a multidimensional relational database that correlates compound concentration and the respective relative fluorescence intensity at a given wavelength set. A standard curve of Alexa 350 (A 350) present on each plate as six-point concentration series, was used to compute a normalized fluorescence response, termed dye-equivalent concentration, for each compound at each concentration.
NCGC Assay Protocol Summary:
100 mM Tris buffer, pH 8.0
The wells in columns 1 through 4 of a Kalypsys polypropylene 1536-well compound plate were filled with standard solutions of fluorophore corresponding to the spectral region of interest. Solutions of A 350 were placed in the following wells: I1, J1: 3 mM, I2, J2: 300 uM, I3, J3: 30 uM, I4, J4: zero (DMSO), K1, L1: 3 uM, K2, L2: […], K3, L3: 300 nM, K4, L4: zero (DMSO).
Six uL of buffer were dispensed to 1536-well Greiner black plates. Compounds and dye standards (23 nL) were transferred via Kalypsys PinTool. The plates were incubated for 15 min at room temperature, and then read on ViewLux (Perkin-Elmer) High-throughput CCD imager using 340 nm and 450 nm excitation and emission filter set.
Keywords: NIH Roadmap, MLSCN, MLI, MLSMR, qHTS, NCGC, A350, A-350, Fluorescent Profiling.

Max dye-equivalent concentration, inactive:
CS(=O)(=O)N1CCC[C@@]2(CCN(c3ccncc3)C2)C1
O=C(COc1ccc(S(=O)(=O)NCCc2ccccc2)cc1)N1CCCC1
Nc1nc(N)c2[nH]c(CNc3ccc(C(=O)O)cc3)nc2n1
COc1ccc(C(=O)N2CCC[C@@]3(CCN(C(=O)NC(C)C)C3)C2)cc1
COc1cc(-c2nc(S(=O)(=O)c3ccc(Cl)cc3)c(N(C)C)o2)cc(OC)c1OC
O=C(N1CCOCC1)N(Cc1ccccc1)c1ccccn1
Cc1cc(Cl)ccc1OCC(=O)Oc1c(Cl)c(Cl)c(Cl)c(Cl)c1Cl
O=C(NCC12CC3CC(C1)CC(CNC(=O)N1CCCC1)(C3)C2)N1CCCC1
CN1CCc2[nH]nc(-c3n[nH]c4c3CN(C)CC4)c2C1
Cc1ccc(C(c2nnnn2C(C)(C)C)N2CCc3ccccc3C2)cc1 (stereo unspecified)
CN1CCN(C(=O)C2C3C=CC(C3)C2C(=O)O)CC1 (stereo unspecified)
CCC(C)Sc1nc2c(c(=O)[nH]c(=O)n2C)n1CC(O)COc1cccc2ccccc12 (stereo unspecified)
c1ccc(CNc2ncncc2-c2cccnc2)cc1
CCN1C(=O)/C(=C\N2CCN(c3cccc(Cl)c3)CC2)SC1=S
COc1cc(C(=O)N(Cc2ccc(N(C)C)cc2)C2CCS(=O)(=O)C2)cc(OC)c1OC (stereo unspecified)
CC1(C)Cc2cccc(OCC(=O)Nc3nccs3)c2O1
Cc1ccccc1-c1nnn(CC(=O)c2ccc(S(=O)(=O)N3CCCC3)cc2)n1
Cc1ccc(O)c(NC(=O)COc2cc(C)ccc2C)c1
CC1=C2C(=O)OC(c3ccoc3)C2(C)CCC1 (stereo unspecified)
O=C(c1cnccn1)N1CCC2(CCN(Cc3cc(C(F)(F)F)cc(C(F)(F)F)c3)CC2)CC1
CCc1c(C)nc(N2CCN(Cc3ccccc3)CC2)[nH]c1=O
COc1ccc(C(=O)CSc2nccc(=O)[nH]2)cc1
COc1ccc(S(=O)(=O)N2CCCC(C(=O)N3CCN(C)CC3)C2)cc1C (stereo unspecified)
COC(=O)c1sc(NC(=O)c2ccc(OC)cc2OC)nc1C
CCCn1c(SCC(=O)N2CCc3ccccc32)nnc1-c1ccncc1
O=C(O)C1CC(=O)N(Cc2cccnc2)C1 (stereo unspecified)
CCOc1cccc(/C(O)=C2/C(=O)C(=O)N(CCOC)C2c2ccncc2)c1 (stereo unspecified)
COC(=O)c1cc(Cl)c(NC(=O)c2ccco2)cc1OC
Cc1nn(Cc2ccccc2)c(Cl)c1C(=O)OC1CCOC1=O (stereo unspecified)
COC(=O)c1ccc(NC(=O)CSc2nnc(CNc3ccc(OC)cc3)n2C)cc1
CC(=NCC1CCCO1)c1c(O)[nH]c(=O)[nH]c1=O (stereo unspecified)
Cc1ccccc1CSc1nnc(-c2cccnc2)n1N
COC(=O)c1ccc(Oc2nc(Nc3ccc(F)cc3)nc(N3CCCC3)n2)cc1
O=C(c1cccc(F)c1)N1CCC2(CCCN(Cc3ccncc3)C2)CC1
O=C(Cc1cccs1)N1CCCC(c2nc(-c3ccc(S(=O)(=O)N4CCCC4)cc3)no2)C1 (stereo unspecified)
CCCCN(CC)CCCNC(=O)CS(=O)(=O)Cc1nc(-c2cccc(OC)c2)oc1C
O=C(Nc1nsc(-c2ccccc2)n1)c1ccncc1
Cc1nc2nc(SCC(=O)NCc3ccco3)nn2c(C)c1Cc1ccccc1
CN(C)CCNC(CC(=O)Nc1ccc(Cl)c(Cl)c1)C(=O)O (stereo unspecified)
O=C(CCCCn1c(=O)[nH]c2ccccc2c1=O)NCc1ccc2c(c1)OCO2
CCOC(=O)C1CCN(C(=O)c2oc3ccc(S(=O)(=O)N4CCCCCC4)cc3c2C)CC1
CCCCC[C@H](O)CCCC(=O)O
Cn1c(=O)n(C)c2cc(C(=O)Nc3ccc4c(c3)OCO4)ccc21
CCNc1nc(NCC)nc(N(C)n2cnnc2)n1
CC(=O)N(Cc1cccs1)C1CCOC(C)(C)C1 (stereo unspecified)
CC1CCCN(c2ccc(C(=O)NCCc3ccccc3)cn2)C1 (stereo unspecified)

Max dye-equivalent concentration, active:
COc1ccc(-c2c3c(=O)n(C)c(=O)n(C)c3cn2-c2cccc(OC)c2)cc1 14 nM
CCOC(=O)N1CCC(NC(=O)CCc2cn(C)c3ccccc23)CC1 470 nM
N#Cc1c(N)n(CCOC(=O)c2ccc(Cl)cc2)c2nc3ccccc3nc12 610 nM
COc1ccc(OC)c(C(=O)CSc2nnc(-c3cccs3)o2)c1 150 nM
CCOC(=O)c1ccc(COC(=O)c2cc(=O)[nH]c3ccccc23)o1 40 nM
Cc1c(NC(=O)c2coc(=O)c(Br)c2)c(=O)n(-c2ccccc2)n1C 220 nM
CCC1(C)Cc2c(sc3nc4n(c(=O)c23)CCCS4)CO1 (stereo unspecified) 56 nM
COc1ncc2nc(-c3ccc(Cl)cc3)c(=O)n(C)c2n1 34 nM
O=c1[nH]c(=O)c2nc3ccccc3nc2[nH]1 200 nM
CN(C)c1ccnc2sc3c(=O)n(Cc4ccccc4)cnc3c12 32 nM
